Screens deposited in PubChem by National Center for Advancing Translational Sciences (NCATS).
Shown are actives, neighbours in structure and some others; about 2.6% of the full set was active somewhere.
ClpP mod – qHTS Assay for Activators of ClpP; purified B. subtilis ClpP, FRET peptide cleavage, 20 min; Potency, µM (titrated, usually from 57.5 µM); ATP-dependent Clp protease proteolytic subunit (Bacillus subtilis (strain 168)), P80244; hit rate 1.9% among 340,000; active means well fitted falling curve with a large enough effect; inconclusive means small, poorly fitted or top-dose-only effect; inactive means no such curve, though single readings can be large or run the other way; further: the source files actives as falling curves though it sought activators and does not explain the sign; nearly all actives have a fitted effect of over 65% in size
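FRET quenching reversal measured ClpP activation: 10 microg/mL B. subtilis ClpP at pH 8 with the FRET-FV decapeptide, read at 430 nm after 320 nm excitation. The 20-min minus 0-min signal was scaled between DMSO/no-enzyme wells and ADEP (5.8 microM final).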
KCNH2 3.1 inh – KCNH2 3.1 (human) potassium channel inhibition. U2OS KCNH2 3.1, thallium flux FluxOr; active compounds read low. activity change, % (tested at about 1.8 µM). hit rate 0.95% among 340,000. AID 720553;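 active means maximum activity change below -70%; inconclusive means maximum activity change from -70% to -50%; inactive means maximum activity change above -50%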;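 further: thallium influx rate constant from kinetic fluorescence after stimulation buffer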
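FluxOr-based Tl+ influx in U2OS cells transduced with KCNH2 3.1 virus; rate constants normalized to DMSO controls.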
hERG WT inh – inhibitors of human wildtype KCNH2 potassium channel | U2OS, BacMam KCNH2, thallium flux FluxOr; active compounds read low | activity change, % at 1.84 µM | hit rate 0.37% among 340,000 | AID 720551;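 active means maximum activity change below -70%; inconclusive means maximum activity change between -70% and -50%; inactive means maximum activity change above -50%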
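U2OS cells were transduced with wild-type KCNH2 virus (2.03 x 10^8 / mL) for 4 h at room temperature, then cultured overnight at 37 C. Thallium flux was read with FluxOr dye. Rate constants were normalized to DMSO controls.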
p53 reactivator – restores transcriptional activity of mutant p53. H1299 p53-A138V BP100-luciferase reporter, luminescence, 24 h. Potency, µM (series often up to 92.2 µM), most hits filed as activators. hit rate 0.063% among 320,000; active means well fitted activation curve with a large enough effect; inconclusive means small, poorly fitted or top-dose-only effect; inactive means no such curve, though single readings can be large or run the other way; further: nearly all actives have a fitted effect of over 45% in size
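H1299 (p53-null), stable ts p53-A138V + BP100-Luc; 1000 cells/well, Opti-MEM/10% FBS; cpd 4 pt, 1:5; 24 h, 37 deg C, 5% CO2; detection reagent 10 min RT; luminescence.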
TRPV1 agonist – human TRPV1 agonism; activation, % at 8.33 µM; TRPV1-expressing cells, Fluo-8 calcium influx, agonist mode; hit rate 0.19% among 320,000; in the data active means activation above about 80%; inconclusive means between about 30% and that limit
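TRPV1-expressing cells were cultured overnight at 35.5C and loaded with Fluo-8 calcium dye for 40 to 90 min at room temperature. After a 10 s baseline, compound was added and calcium influx was read kinetically for 3 min (ex 480/em 520 nm).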
TRPV1 PAM – human TRPV1 potentiation | AID 540277 | hit rate 0.02% among 320,000 | TRPV1-expressing cells, Fluo-8 calcium influx, capsaicin EC20 potentiation | potentiation, % at 8.33 µM; in the data active means potentiation above about 80%; inconclusive means between about 30% and that limit
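TRPV1-expressing cells were cultured overnight at 35.5C and loaded with Fluo-8 calcium dye for 40 to 90 min at room temperature. After a 10 s baseline, compound was added and calcium influx was read kinetically for 3 min (ex 480/em 520 nm).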
Hits are given with their value; n = inactive; u = inconclusive; x = not tested or not shown.

SMILES	ClpP mod	KCNH2 3.1 inh	hERG WT inh	p53 reactivator	TRPV1 agonist	TRPV1 PAM
CN(CC(=O)Nc1ccccc1Sc1ccccc1)Cc1nc2ccccc2c(=O)[nH]1	x	n	n	n	n	n
CCC1CCc2sc(C(=O)NNC(=O)c3ccncc3)cc2C1 (configuration not stated)	14.1µM	n	n	n	u	n
COc1ccc(-c2cc(-c3ccc4c(c3)NC(=O)CO4)nc3c2COc2ccc(F)cc2-3)cc1	n	x	x	x	x	x
COc1ccc(/C=N/NC(=S)Nc2ccccc2)cc1COc1ccc(F)cc1F	35.5µM	n	n	n	n	n
OC(c1nc2ccccc2[nH]1)C(O)c1nc2ccccc2[nH]1 (configuration not stated)	n	n	n	x	n	n
Cn1cc(-c2ccc(Cl)cc2)cc(C#N)c1=O	x	n	n	n	n	n
CC(C)(C)OC(=O)N1CCC(c2c(C(=O)NCCN3CCC(Cc4ccccc4)CC3)cnn2-c2ccccc2)CC1	n	x	x	x	x	x
CCN(CC)CCN(Cc1cc2cc(C)ccc2[nH]c1=O)C(=O)Nc1ccccc1OC	n	n	n	u	n	88
C=CCn1c(SCC(=O)O)nnc1-c1cccs1	u	n	n	n	n	n
CC1(C)Nc2ccccc2C(=O)N1NS(=O)(=O)c1ccccc1	n	x	n	n	n	n
Oc1ccc(/C=N/NC(=S)NCc2ccco2)cc1	n	x	n	n	n	n
Cc1cc(C)cc(N2CCN(C(=O)N3CCOCC3)CC2)c1	n	n	n	n	u	n
Cc1cccc(NC(=O)C(C)C(=O)c2ccccc2)c1 (configuration not stated)	n	n	n	n	n	n
Cc1ccc(CSCC(=O)Nc2ccc(N3CCOCC3)cc2N2CCOCC2)cc1	35µM	n	n	n	n	n
COCCN1C(=O)CCC1(C)C(=O)NC1CCCCC1 (configuration not stated)	n	x	x	x	x	x
COc1ccc(Cl)cc1Nc1ncnc2sc(C)c(S(=O)(=O)N3CCC(C)CC3)c12	32µM	n	n	n	n	n
COc1ccc(CCN2CC(O)=C(c3nc4ccccc4c(=O)[nH]3)C2=N)cc1OC	22µM	n	n	n	n	n
O=C(N/N=C/c1cccc([N+](=O)[O-])c1)c1cnccn1	n	n	n	n	n	n
O=C(O)C#CC(=O)O	n	x	x	x	x	x
C=C(C)Cn1c(SCC(=O)c2ccc(Br)cc2)nc2sc3c(c2c1=O)CCCC3	n	x	x	x	x	x
CC1=C(c2ccc(C)c(C)c2)S(=O)(=O)N(Cc2ccc(C(=O)NCc3ccccc3F)cc2)C1=O	14.1µM	x	x	x	x	x
CCCCN(CCC(=O)O)c1ccc(/C=C/c2ccnc3ccccc23)cc1	n	x	x	x	x	x
OC(c1ccccc1)c1nc2ccccc2[nH]1 (configuration not stated)	15.8µM	n	n	x	n	n
CCOc1ccc2[nH]c(=O)c(CN(CCN3CCCC3)C(=S)Nc3ccccc3OCC)cc2c1	n	n	n	n	n	n
CCCN(CC(=O)Nc1ccccc1C)C(=O)c1cn2ccccc2n1	32µM	n	n	n	n	n
SMILES	ClpP mod	KCNH2 3.1 inh	hERG WT inh	p53 reactivator	TRPV1 agonist	TRPV1 PAM
Cc1c(NC(=S)N/N=C/c2ccc(N(C)C)cc2)c(=O)n(-c2ccccc2)n1C	32µM	n	n	n	n	n
COc1ccc(CCNC(=O)c2cc(-c3ccc(C)cc3)nc3n[nH]c(-c4ccccc4)c23)cc1OC	13µM	x	x	x	x	x
CN(C)c1ccc(-c2nnn(Cc3ccccc3Br)n2)cc1	28µM	-93	n	n	n	n
COc1cc2[nH]c3c(N4CCN(c5ccc(Cl)cc5)CC4)ncnc3c2cc1OC	25.1µM	n	n	n	n	n
CC(C)Cc1nc(N2CCOCC2)c(C#N)c2c1COC(C)(C)C2	28.2µM	n	n	n	n	n
CCCn1c(=S)[nH]c2sc3c(c2c1=O)CCCC3	x	n	-85	n	n	n
O=C(NC1CCN(CC(=O)N(c2ccccc2)c2ccccc2)CC1)c1ccc([N+](=O)[O-])cc1	n	-111	-77	n	n	n
CCOc1cccc2cc(C(=O)Nc3ccccc3-c3ccccc3)c(=O)oc12	n	n	n	n	n	n
O=C(O)CCc1nc2ccccc2n(CCc2ccccc2)c1=O	u	n	n	n	n	n
CSc1ccccc1OCc1cc(C(=O)NC(C)c2cnn(C)c2)no1 (configuration not stated)	28.2µM	n	n	n	n	n
Cc1ccc(NC(=O)CN2CCN(Cc3ccccc3)CC2)c(Br)c1	n	-87.3	n	x	n	n
Cn1nc(C(=O)NCCOc2ccccc2)c2ccccc2c1=O	x	-119	n	n	n	n
COCCn1c(-c2ccc(Cl)cc2Cl)nc2c(c(=O)c3ccccc3n2C)c1=O	14.1µM	n	n	n	n	n
Cc1cccn2c(=O)c3cc(C(=O)N(C)C)n(C)c3nc12	15.8µM	n	n	u	n	n
O=c1cc(CN2CCCCC2)c2c(ccc3ccccc32)o1	n	x	x	x	x	x
COc1ccc(OCCC(=O)OCC(=O)NC(=O)NC2CCCCC2)cc1	20µM	n	n	n	n	n
COc1cc(-c2nnc(CSc3nnc(Nc4ccc(Oc5ccccc5)cc4)s3)o2)cc(OC)c1OC	25µM	n	n	n	n	n
CC(C)Cn1cc(C(=O)NCC2CCCO2)c2c3ccccc3n(C)c2c1=O (configuration not stated)	15.8µM	n	n	n	n	n
CC1C(=O)N2CCCc3cc(S(=O)(=O)Nc4ccccc4C(N)=O)cc1c32 (configuration not stated)	31.6µM	n	n	n	n	n
CN(C)c1ccc(/C=C/c2ccnc3cc(Cl)ccc23)cc1	n	x	x	x	x	x
Cc1ccc(S(=O)(=O)NCc2ccc(C(=O)N3CCN(c4ccc([N+](=O)[O-])cc4)CC3)cc2)cc1	n	-96	n	n	n	n
Cc1nn(CCCC(=O)NCCc2ccc(Cl)cc2)c(=O)c2c1sc1ccccc12	n	x	x	x	x	x
CCOC(=O)C1CCCN(CC(O)COC(c2ccccc2)c2ccccc2)C1 (configuration not stated)	x	-96.2	-76.9	n	n	n
C[C@H](NC(=O)[C@@H]1CCCN1C(=O)[C@@H]1CCCN1C(=O)c1cccc(Cl)c1)c1ccccc1	n	x	x	x	x	x
Cc1cccc(NC(=O)CN2C(=O)S/C(=C\c3ccc(O)c([N+](=O)[O-])c3)C2=O)c1	x	n	n	n	n	84
